From PubChem BioAssay (NCI)
The panel holds about 83,000 compounds, 20% with a hit somewhere; the sample as a whole holds those more often.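 Activity criterion: percent growth below 10, measured after cells in 96-well plates were exposed to a single compound concentration for 48 hours.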 Values without a mark were called inactive. The source made the active and inactive calls.

Legend:
Experiment in all cases: NCI-60 one-dose screen, 48 h (100 = growth as untreated, 0 = no growth, -100 = all killed)
[1] = test system: HT29 colon; details: 10 µM unless noted
[2] = test system: SNB-19 CNS; details: 10 µM unless noted
[3] = test system: U251 CNS; details: 10 µM unless noted
[4] = test system: PC-3 prostate; details: 10 µM unless noted
[5] = test system: UACC-62 melanoma; details: 10 µM unless noted
[6] = test system: LOX IMVI melanoma; details: 10 µM unless noted
[7] = test system: SK-MEL-28 melanoma; details: 10 µM
[8] = test system: SK-MEL-2 melanoma; details: 10 µM unless noted
[9] = test system: EKVX NSCLC; details: 10 µM unless noted
[10] = test system: SN12C renal; details: 10 µM unless noted
[11] = test system: UO-31 renal; details: 10 µM unless noted
[12] = test system: TK-10 renal; details: 10 µM unless noted
[13] = test system: ACHN renal; details: 10 µM unless noted
[14] = test system: CAKI-1 renal; details: 10 µM unless noted
[15] = test system: CCRF-CEM leukemia; details: 10 µM unless noted
[16] = test system: MOLT-4 leukemia; details: 10 µM unless noted
[17] = test system: SR leukemia; details: 10 µM unless noted
[18] = test system: SNB-75 CNS; details: 10 µM unless noted
[19] = test system: A498 renal; details: 10 µM unless noted
[20] = test system: SK-MEL-5 melanoma; details: 10 µM unless noted

Structure (SMILES)	growth [1]	growth [2]	growth [3]	growth [4]	growth [5]	growth [6]	growth [7]	growth [8]	growth [9]	growth [10]	growth [11]	growth [12]	growth [13]	growth [14]	growth [15]	growth [16]	growth [17]	growth [18]	growth [19]	growth [20]
CN1C(=O)N(C)C2C1NN=c1s/c(=C\c3ccc([N+](=O)[O-])cc3)c(=O)n12 (configuration not stated)	25.9%	54%	69.8%	45.8%	39.4%	51.3%	76.9%	64.6%	87.5%	88.7%	63.5%	95.2%	53.6%	40.2%	70.4%	64.3%	22%	–	–	–
CCN1C(=O)N(CC)C2C1NN=c1s/c(=C3\C(=O)N(CC(C)(C)C)c4ccccc43)c(=O)n12 (configuration not stated)	6.57% (active)	33.1%	21%	20.8%	36.1%	38.7%	–	53.6%	49.6%	32.6%	38.9%	84.3%	40.7%	38.5%	10.2%	16.3%	6.48% (active)	–	–	–
O=C1N=c2ccccc2=C1c1sc(=Nc2ccccc2)n(Nc2ccccc2)c1O	112%	–	97.5%	97.3%	92.1%	100%	112%	103%	94.2%	106%	81.4%	138%	109%	37.2%	103%	99.3%	99.2%	–	–	–
CN1C(=O)N(C)C2C1NN=c1s/c(=C\c3ccc(Cl)cc3Cl)c(=O)n12 (configuration not stated)	15%	26.5%	27.5%	20%	30%	19.7%	58.7%	57%	50.1%	30.9%	47.3%	83.7%	29%	40.9%	15%	13.1%	4.89% (active)	–	–	–
CCCN1C(=O)N(CCC)C2C1NN=c1s/c(=C3\C(=O)N(C(C)C)c4ccccc43)c(=O)n12 (configuration not stated)	18.8%	47.9%	48.4%	35.8%	31.5%	–	60.7%	49.4%	51%	–	30.9%	78.9%	23.4%	31.7%	45.8%	46.3%	7.97% (active)	–	–	–
CCN1C(=O)N(c2ccccc2)C2Nn3c(s/c(=C4\C(=O)N(C(C)C)c5ccccc54)c3=O)=NC21 (configuration not stated)	105%	96%	104%	106%	97.5%	100%	118%	102%	97.8%	102%	79.9%	122%	108%	86.9%	103%	107%	108%	–	–	–
COc1cc(/C=C2\Oc3cc(OCCCN4CCCC4)ccc3C2=O)cc(OC)c1	-42.4% (active)	64.7%	18.3%	39.3%	71.1%	-78% (active)	73.5%	108%	77.1%	78.8%	53.4%	101%	-45.4% (active)	58.6%	-24.4% (active)	-22.9% (active)	-49.3% (active)	–	–	–
COC(=O)[C@H]1CCCN1C(=O)[C@H]1CCCN1C(=O)[C@H](Cc1c[nH]c2ccccc12)NC(=S)Nc1cc(C(F)(F)F)cc(C(F)(F)F)c1	7.55% (active)	–	–	39.9%	57%	34.5%	54.8%	94.9%	–	51%	45.5%	80.9%	49%	38.6%	–	29.4%	4.48% (active)	52.8%	77%	–
Cc1c(-c2csc(-n3nc(C(F)(F)F)cc3C(F)(F)F)n2)no[n+]1[O-]	99.2%	–	104%	98.6%	89.5%	99%	102%	99.4%	69.6%	–	85.8%	118%	107%	87.6%	95.7%	87.3%	91.1%	–	–	–
CC(=O)SC1CC(=O)C=C2CCC3C4CCC(=O)OC4(C)CCC3C21C (configuration not stated)	101%	–	99.4%	94%	–	97.8%	120%	–	–	–	87%	93.8%	106%	–	101%	105%	111%	84.2%	101%	–
CC[C@H](C)[C@@H](C(=O)OC)n1cc(CNC(=O)[C@@H](Cc2ccccc2)NC(=O)OCc2ccccc2)nn1	–	93.2%	91.5%	100%	94.6%	99.5%	110%	105%	92.6%	94.6%	76.7%	101%	–	83.4%	85.1%	69.1%	103%	101%	83.3%	103%
NC(=O)CSc1nc(-c2ccc(F)cc2)cc(-c2ccco2)n1	–	106%	99.2%	89.1%	95.4%	96.4%	115%	101%	95.8%	101%	75.2%	129%	–	85.7%	107%	97.9%	94.5%	99.2%	103%	103%
CC(C)Cn1c2c(c(=S)[nH]c1=O)CCC2	111%	97.6%	102%	104%	96.1%	101%	118%	98.2%	102%	97.6%	86%	102%	103%	89.1%	99.3%	108%	106%	–	–	–
S=C1NC2(c3ccccc3)CCC(=S)N2c2ccccc21 (configuration not stated)	105%	–	95%	96.7%	92%	99.7%	114%	97.1%	100%	96.8%	86.2%	124%	108%	78.7%	101%	97.5%	92.9%	–	–	–
O=c1oc2ccc(Br)cc2c(=O)n1-c1ccc(F)cc1F	97.7%	–	7.07% (active)	0.771% (active)	-0.768% (active)	12.6%	20.3%	-16.1% (active)	39%	6.17% (active)	3.24% (active)	11.6%	4.95% (active)	-16.6% (active)	14.1%	17.5%	–	-12.1% (active)	-39% (active)	–
CN1C(=O)N(C)C2(c3ccccc3)n3c(s/c(=C\c4ccccc4)c3=O)=NNC12c1ccccc1 (configuration not stated)	95.5%	98%	96.4%	74.2%	81.2%	86.2%	101%	99.7%	76.1%	91.3%	74.9%	116%	95%	84.5%	92.2%	83%	71.9%	–	–	–
C=CCN1C(=O)/C(=c2\sc3n(c2=O)NC2C(N=3)N(CC)C(=O)N2CC)c2ccccc21 (configuration not stated)	19.9%	44.5%	45.8%	30.5%	35.5%	47.7%	–	65.9%	49.2%	56.7%	56%	101%	52.9%	42.3%	24.4%	36.4%	21.1%	–	–	–
C=C[C@@H]1CCC/C=C/[C@@H]2C[C@H](O)C[C@H]2[C@H](O)/C=C/C(=O)O1	–	33.4%	25.3%	30.3%	22.1%	-63.6% (active)	6.18% (active)	-1.5% (active)	16.9%	13.3%	6.14% (active)	15.5%	–	10.4%	12.6%	-9.66% (active)	-15.1% (active)	33.8%	-17.9% (active)	-90.1% (active)
CN1C(=O)N(C)C2Nn3c(s/c(=C\c4ccc(Cl)cc4Cl)c3=O)=NC21 (configuration not stated)	37%	64%	61.4%	38.9%	47.1%	58.3%	62.1%	89.2%	65.1%	75.6%	62%	117%	56.6%	48.4%	49%	64.1%	35.9%	–	–	–
